# HTR5A ag ctr = HTR5A agonism, opioid heterodimer counter-screen; P47898; HTR5A agonist assay, luminescence, cell-based; activation, % at 9.3 µM; hit rate 0.61% among 340,000; AID 504692; in the data active means activation mostly above about 9.5%, no sharp cut-off; inactive means mostly below about 7.6%;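 further: 0% = cells with vehicle only and 100% = reference agonist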
# Target sequence (P47898 whole entry, looked up): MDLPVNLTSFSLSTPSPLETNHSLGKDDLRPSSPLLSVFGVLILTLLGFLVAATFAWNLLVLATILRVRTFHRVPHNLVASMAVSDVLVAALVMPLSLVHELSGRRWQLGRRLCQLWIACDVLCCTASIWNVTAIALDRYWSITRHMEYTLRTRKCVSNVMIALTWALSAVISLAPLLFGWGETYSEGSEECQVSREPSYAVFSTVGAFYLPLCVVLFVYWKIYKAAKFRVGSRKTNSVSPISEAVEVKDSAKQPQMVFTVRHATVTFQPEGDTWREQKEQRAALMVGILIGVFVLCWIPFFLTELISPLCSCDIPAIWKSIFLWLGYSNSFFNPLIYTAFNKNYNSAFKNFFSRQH
# OPRM1-OPRD1 ag = agonists of human mu-delta opioid receptor heterodimerization | activation, % at 9.3 µM | hit rate 0.3% among 340,000 | P35372+P41143 | AID 504326 | cells, OPRM1-OPRD1 heterodimerization, luminescence;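 further: 0% = vehicle-treated cells and 100% = reference agonist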
# OPRM1-OPRD1 inv = mu-delta opioid heterodimer inverse agonism | inhibition, % at 9.3 µM | cell-based MOR-DOR heterodimer luminescence | hit rate 0.21% among 340,000 | P35372+P41143; in the data active means inhibition above about 22%, passing the limit was not always enough;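 further: 0% = cells with DMSO and 100% = wells without cells with DMSO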
# HTR5A inv ctr = counter-screen for OPRM1-OPRD1 inverse agonists: human HTR5A inverse agonism. P47898. HTR5A cell line, luminescence. inhibition, % at 9.3 µM. hit rate 0.083% among 340,000. AID 504634; in the data active means inhibition mostly above about 23%, no sharp cut-off; inactive means mostly below about 18%;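 further: 0% = cells with DMSO and 100% = no-cell wells with DMSO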
# MOR-DOR ag conf = OPRM1-OPRD1 heterodimer agonism, confirmation; shares compounds with OPRM1-OPRD1 ag; cells, MOR-DOR heterodimerization, luminescence complementation; hit rate 45% among 830; activation, % at 9.3 µM;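 further: 0% = vehicle-treated cells and 100% = reference agonist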
# HTR5A ag counter = activates human HTR5A in OPRM1-OPRD1 agonist counter-screen; activation, % at 9.3 µM; AID 504905; shares compounds with OPRM1-OPRD1 ag; HTR5A agonist counterscreen, cell luminescence; hit rate 8% among 830; in the data active means activation above about 17%;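 further: 0% = vehicle-treated cells and 100% = reference agonist response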
# Starred values were filed as active, the others as inactive; i = inactive; · = not tested or not shown; + = active, no number. Rows were chosen to be rich in hits. Some 1.1% of all compounds tested hit in one or more screens of this group. Unless noted, no stated cut-off is given here; in the data, active means activation above about 18%; inactive means the rest.
SMILES,HTR5A ag ctr,OPRM1-OPRD1 ag,OPRM1-OPRD1 inv,HTR5A inv ctr,MOR-DOR ag conf,HTR5A ag counter
Cc1ccc(-c2csc(/C(C#N)=C(\O)CCl)n2)cc1,6,20*,-90,-15,17,10
COc1cccc(CC2(CO)CCCN(Cc3ccc(-c4ccco4)cc3)C2)c1 (configuration not stated),-1,3,-14,1,·,·
COc1ccc(CN2CCC(N(CCc3ccccc3)Cc3ccccc3)CC2)c(OC)c1,3,107*,i,-9,3,7
O=C(CCc1ccccc1)Nc1cc(S(=O)(=O)N2CCOCC2)ccc1N1CCCC1,9,-2,8,-17,·,·
Cc1cc(N)cc(C)c1-c1c(Br)cc(N)cc1Br,-3,-4,19,11,·,·
Cc1cccc(NC(=O)c2cc(-c3cc(C)ccc3O)n[nH]2)c1,-1,18*,-102,5,14,1
N#Cc1cc([N+](=O)[O-])ccc1NC(=O)CSc1n[nH]c(=O)[nH]c1=O,2,3,-16,-8,·,·
COc1ccccc1N1CCN(C(=O)c2sc3nc(C)nc(N4CCN(c5ccccn5)CC4)c3c2C)CC1,16,109*,i,-42,134*,-3
O=C(C1CCC1)N1CCN(c2ccc(Cl)cc2)CC1,1,-1,5,-8,·,·
CCOc1ccc(/C=N/NC(=O)CC(=O)Nc2ccc(Cl)c(Cl)c2)cc1,9,21*,-112,-32,16,3
CN(C)C(CNC(=S)Nc1cccc(Cl)c1)c1ccccc1 (configuration not stated),9,357*,i,-19,421*,3
CC(=O)Cc1cc(O)c2ccccc2c1OC(=O)c1ccc(Br)cc1,8,20*,-101,1,11,13
Cc1ccc(N(C(=O)C(F)(F)F)C(C(=O)NC2CCCCC2)c2cccs2)cc1 (configuration not stated),12,18*,-105,-10,-1,-1
O=C(COC(=O)c1ccc(Cl)nc1)Nc1ccc(N2CCCCC2)cc1,0,-1,7,0,·,·
COc1ccc(C(CNc2ncnc3sc(C)c(C)c23)N(C)C)cc1 (configuration not stated),0,102*,i,-1,68*,-3
CN(C)C(CNC(=O)CCc1nc2ccccc2s1)c1ccccc1 (configuration not stated),5,33*,-267,-14,0,0
CCCC(C)C(=O)Nc1ncc(S(=O)(=O)c2ccc([N+](=O)[O-])cc2)s1 (configuration not stated),7,21*,-112,-12,-2,2
COc1ccc(C(CNC(=O)CSc2ccccc2C)N(C)C)cc1 (configuration not stated),4,115*,i,-11,112*,0
CCCCCCn1c2c(c(=N)c3c1CCC3)CCC2,-1,-3,18,-11,·,·
O=C(CCCN=C1NS(=O)(=O)c2ccccc21)OCc1ccccc1,9,-3,15,-3,·,·
Cc1ccc(C)c(NC(=S)NC(NC(=O)Cc2cccc3ccccc23)C(Cl)(Cl)Cl)c1 (configuration not stated),3,27*,-156,9,4,4
COc1cccc(-c2nn(-c3ccccc3)cc2CN(C)C(C)c2ccncn2)c1 (configuration not stated),7,25*,-161,-17,-2,-2
CCCc1nc2ccc(NC(=O)c3cccs3)cc2c(=O)n1Cc1ccc(Cl)cc1,4,-1,5,-9,·,·
Cc1cccc(NC(=S)NCC(c2cccnc2)N(C)C)c1 (configuration not stated),-1,218*,i,5,210*,-3
CCOC(=O)c1c2c(n(Cc3ccccc3)c1C)C(=O)C(=O)c1ccccc1-2,8,19*,-85,-32,16,0
COc1ccc(OCC(=O)Nc2cccc(OC)c2)cc1,5,-3,14,-20,·,·
Cc1cc(=O)oc2cc(OCC(=O)Nc3c(C)n(C)n(-c4ccccc4)c3=O)c(Cl)cc12,-2,-5,24,1,·,·
OCCN(CCO)c1ccc(C(c2ccc(Cl)cc2)c2ccc(N(CCO)CCO)cc2Cl)c(Cl)c1,1,-1,3,16,·,·
Cc1cc(C)c(NC(=O)Cn2nnc(C(=O)NCc3cccs3)c2N)c(C)c1,0,22*,-123,-41,0,-4
CSCC[C@H](NC(=O)c1ccc(OCC2CCCO2)cc1)c1nc2ccccc2[nH]1 (some centres not stated),0,-3,17,1,·,·
